Assay [1] can be described thus: inhibitors of TNFa-induced NFkB p65 translocation, primary screen, imaging, HUVEC, MLSMR starter and 10KST1 sets (AID 438;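 active = inhibition above 20% together with a positive visual image hit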;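 also: compound added about 3h40 before a 20 min TNFalpha stimulation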;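 as to inhibition: signal is the nuclear over cytoplasmic p65 intensity ratio per well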). To be noted: HUVEC TNFa-induced p65 nuclear translocation; cell count: measured here: nuclei count (cytotoxicity indicator), at 2.08 µM; inhibition: at 2 µM, stronger effect = higher value, 0% TNFa-plus-vehicle, 100% no-TNFa wells.
A short description of assay [2]: reduction of polyQ htt aggregates in cells – imaging, exon1htt(103Q)mCFP cells, high-content imaging, primary screen (AID 483;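 active = visual image review flags a hit and inhibition of aggregation exceeds 20%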;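 also: compound exposure lasted 3 days before fixation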;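 as to nuclei count: percent of the per-plate median nuclei count of sample wells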). To be noted: exon1htt(103Q)mCFP cell line, aggregate imaging, at 2 µM; inhibition of aggregation: stronger effect = higher value; nuclei count: measured here: cell count, toxicity.
A short description of assay [3]: endothelial E-selectin expression blockers – imaging, HUVEC, immunofluorescence, MLSMR starter and 10KST1 sets, primary screen (AID 487).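 As to inhibition: signal is fraction of cell area covered by stained E-selectin grains.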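 As to nuclei count: 100% = median nuclei count of all wells on the same plate.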 The conditions noted are these: HUVEC TNFalpha-induced E-selectin immunofluorescence imaging, at 2 µM; inhibition: stronger effect = higher value; nuclei count: measured here: cell number, toxicity.
Assay [4] concerns the target Voltage-gated potassium channel subunit beta-2 (Rattus norvegicus) (UniProt P62483). Put plainly: inhibitors of rat Kvbeta2 reductase activity – biochemical, NADPH fluorescence, primary screen (AID 622;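 active = fluorescence slope higher than the sample average by over 3 SD, cut at about -0.22 in these data, passing the limit was not always enough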;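 also: slope of raw intensity against log time taken from 70 to 1610 s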). To be noted: recombinant KvBeta, 4-cyanobenzaldehyde reduction, at 10 µM, stronger effect = higher value.
Assay [5] shares this target. As to the kind of experiment: enhancers of rat Kvbeta2 NADPH turnover – biochemical, NADPH fluorescence, primary screen (AID 623;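 active = NADPH fluorescence slope more negative than the mean of all samples by about 3 SD, 99.7% confidence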;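 also: fluorescence intensity change per second fitted from 20 to 320 s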). To be noted: Recombinant KvBeta, NADPH fluorescence decrease slope, 10 min; at 10 µM; stronger effect = lower value.
The target of assay [6] is Alpha-2C adrenergic receptor (Homo sapiens) (UniProt P18825). Put plainly: compounds altering alpha2C-coupled GIRK flux – cell-based, HEK293 alpha2C/GIRK1/2, thallium flux, primary screen (AID 624;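 active = fluorescence slope after compound addition differing from the mean of all screened samples at 99.7% confidence, in either direction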;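 also: slope of fluorescence ratio to pre-addition baseline per second over 15 to 24 s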). The conditions noted are these: thallium flux BTC fluorescence, at 10 µM, actives lie on both sides.
Sequence of Alpha-2C adrenergic receptor (Homo sapiens) (P18825 whole entry, looked up): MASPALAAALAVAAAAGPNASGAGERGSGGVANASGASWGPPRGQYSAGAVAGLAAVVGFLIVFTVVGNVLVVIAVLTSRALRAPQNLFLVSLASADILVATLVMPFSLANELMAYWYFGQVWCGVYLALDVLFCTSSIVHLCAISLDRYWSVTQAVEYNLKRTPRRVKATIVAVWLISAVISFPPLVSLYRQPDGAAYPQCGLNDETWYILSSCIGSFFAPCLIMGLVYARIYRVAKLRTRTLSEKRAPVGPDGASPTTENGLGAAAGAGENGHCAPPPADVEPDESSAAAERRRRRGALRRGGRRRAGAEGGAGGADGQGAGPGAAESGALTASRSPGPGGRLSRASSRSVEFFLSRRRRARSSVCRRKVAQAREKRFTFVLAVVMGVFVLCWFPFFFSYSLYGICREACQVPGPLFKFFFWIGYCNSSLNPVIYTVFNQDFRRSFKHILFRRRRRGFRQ
Assay [7] in a line: blockers of RIG-like receptor reporter activation – cell-based, Sendai virus stimulus, luciferase, 10K MLSCN set, TLR/RLR signaling modifier project, primary screen (AID 602276;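 active = inhibition at or above 50% at 10 µM; inactive = inhibition below 50%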;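 also: firefly luciferase from ISG56 promoter only with Renilla not read in this screen; 0% = Sendai virus plus DMSO and 100% = medium plus DMSO without virus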). The conditions noted are these: HEK293 RL24 IRF3 luciferase reporter, at 10 µM, stronger effect = higher value. (Reporter assays use an easily measured gene product as a stand-in for the process of interest.)
Assay [8] is described as follows: TLR3 IRF3 reporter activation blockers – cell-based, poly I:C stimulus, luciferase, 10K MLSCN set, primary screen (AID 602277;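 active = inhibition of the reporter signal at or above 50%; inactive = inhibition below 50%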). The conditions noted are these: HEK293-TLR3 RL24 IRF3 luciferase reporter, at 10 µM, stronger effect = higher value.

Active and inactive are the calls of the source.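 The calls were made as follows, unless noted: active = visually confirmed hit in the image check and inhibition above 20%; inconclusive = visually confirmed hit but inhibition not above 20%; inactive = no visual hit in the image check.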

Sequence of Voltage-gated potassium channel subunit beta-2 (Rattus norvegicus) (P62483 whole entry, looked up): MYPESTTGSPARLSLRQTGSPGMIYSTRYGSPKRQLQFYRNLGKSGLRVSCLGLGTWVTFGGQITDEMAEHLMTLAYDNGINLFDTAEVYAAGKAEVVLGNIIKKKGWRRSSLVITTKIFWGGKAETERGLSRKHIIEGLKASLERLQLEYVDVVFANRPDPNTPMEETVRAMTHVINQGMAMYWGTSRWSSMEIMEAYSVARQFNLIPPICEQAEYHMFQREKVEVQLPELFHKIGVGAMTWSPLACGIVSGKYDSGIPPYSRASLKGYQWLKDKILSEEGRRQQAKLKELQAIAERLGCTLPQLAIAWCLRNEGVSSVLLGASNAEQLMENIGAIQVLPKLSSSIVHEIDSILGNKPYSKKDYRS

Regarding `O=C1NC(Nc2ccccn2)(C(F)(F)F)C(=O)N1c1ccc(F)cc1` (centres undefined), in assay [1], the cell count turned out to be 483. For the same compound, the inhibition was -1.9% (inactive) in assay [1], -79.1% (inactive) in assay [3], 13.9% (inactive) in assay [7] and 6.37% (inactive) in assay [8]. Further, the inhibition of aggregation in assay [2] is -9.8% (inactive). The nuclei count in assay [2] was 110%; in assay [3], 111%. Also, the fluorescence slope in assay [4] was -0.582 (inactive). Moreover, the NADPH fluorescence slope in assay [5] is -4.6e-05 (inactive). Moreover, the slope in assay [6] was 0.00277 (inactive).

Regarding `COc1ccc(S(=O)(=O)C(C#N)c2nc3ccccc3nc2N2CCCC(C)C2)cc1` (centres undefined), the cell count in assay [1] stood at 714. Besides, the inhibition in assay [1] was -5% (inactive); in assay [3] it was 16% (inactive); in assay [7], 13% (inactive); in assay [8] it was 0.928% (inactive). Moreover, the inhibition of aggregation in assay [2] is -12.7% (inactive). The results for the nuclei count in assay [2] and in assay [3] were 92.2% and 113%, respectively. Besides, the fluorescence slope in assay [4] was -0.417 (inactive). In addition, the NADPH fluorescence slope in assay [5] is 7.1e-06 (inactive). For the same compound, the slope in assay [6] is 0.00445 (inactive).

For the compound `Cc1nnc(N2C(=O)c3oc4ccccc4c(=O)c3C2c2ccco2)s1` (centres undefined), the cell count in assay [1] worked out at 804. The inhibition was -5.5% (inactive) in assay [1], -28.9% (inactive) in assay [3], 12.3% (inactive) in assay [7] and 13.8% (inactive) in assay [8]. The inhibition of aggregation in assay [2] was 8.3% (inactive). Also, the nuclei count in assay [2] stood at 98.1%; in assay [3], 124%. For the same compound, the fluorescence slope in assay [4] was -0.579 (inactive). The NADPH fluorescence slope in assay [5] is -2.5e-05 (inactive). In assay [6], the slope is 0.00589 (inactive).

With `CCn1c2ccccc2c2cc(Nc3cc(C)nc4ncnn34)ccc21`, the cell count in assay [1] was 513. For the same compound, the inhibition was 8.5% (inactive) in assay [1], -104% (inactive) in assay [3], 68.5% (active) in assay [7] and 87.2% (active) in assay [8]. In assay [2], the inhibition of aggregation is 7.5% (inactive). In addition, the nuclei count is 3% in assay [2] and 65.1% in assay [3]. Moreover, in assay [4], the fluorescence slope was -0.527 (inactive). Moreover, the NADPH fluorescence slope in assay [5] was 7.4e-07 (inactive). Besides, the slope in assay [6] was 0.00558 (inactive).

Regarding `CCN(CCCNC(=O)CC1Oc2ccc(C)cc2NC1=O)Cc1ccccc1` (centres undefined), the cell count in assay [1] was found to be 548. In addition, the inhibition in assay [1] is 5.1% (inactive); in assay [3], -42.9% (inactive); in assay [7] it was -5.16% (inactive); in assay [8] it was 30.7% (inactive). In assay [2], the inhibition of aggregation is 30.8% (inactive). Moreover, the results for the nuclei count in assay [2] and in assay [3] were 102% and 128%, respectively. In addition, in assay [4], the fluorescence slope was -0.495 (inactive). The NADPH fluorescence slope in assay [5] was -4.4e-05 (inactive). Further, the slope in assay [6] was 0.00631 (inactive).

With `CCCc1nnc(NC(=O)NCCN2C(=O)C3C4C=CC(C4)C3C2=O)s1` (centres undefined), the cell count in assay [1] came out at 700. The inhibition in assay [1] is -10.4% (inactive); in assay [3] it was -78.4% (inactive); in assay [7] it was -17.6% (inactive); in assay [8], -19.1% (inactive). Also, the inhibition of aggregation in assay [2] is -8.7% (inactive). Besides, the nuclei count amounted to 76% in assay [2] and 125% in assay [3]. Besides, the fluorescence slope in assay [4] was -0.602 (inactive). Also, the NADPH fluorescence slope in assay [5] was 1.8e-06 (inactive). In addition, the slope in assay [6] was 0.00718 (inactive).

For `Cc1oc(-c2cccc(Cl)c2)nc1CN1CCC(C(=O)N2CCN(c3ccccc3F)CC2)CC1`, the cell count in assay [1] worked out at 780. Moreover, the inhibition was -0.6% (inactive) in assay [1], -73.6% (inactive) in assay [3], -0.341% (inactive) in assay [7] and -26% (inactive) in assay [8]. Besides, the inhibition of aggregation in assay [2] is -4% (inactive). For the same compound, the nuclei count in assay [2] worked out at 77.7%; in assay [3] it was 108%. Besides, the fluorescence slope in assay [4] was -0.552 (inactive). The NADPH fluorescence slope in assay [5] was -2.2e-05 (inactive). Moreover, the slope in assay [6] is 0.00639 (inactive).

Regarding `O=C(NCc1ccc(F)cc1)C1CCN(C(=O)NCc2ccccc2)CC1`, the cell count in assay [1] turned out to be 643. For the same compound, the inhibition was -3.5% (inactive) in assay [1], -18.5% (inactive) in assay [3], 5.76% (inactive) in assay [7] and 32.5% (inactive) in assay [8]. The inhibition of aggregation in assay [2] was 2.3% (inactive). The nuclei count was determined as 110% in assay [2] and 106% in assay [3]. In addition, the fluorescence slope in assay [4] is -0.448 (inactive). The NADPH fluorescence slope in assay [5] is -4.9e-05 (inactive). Also, the slope in assay [6] is 0.00381 (inactive).

`O=C(Nc1cccc2ccccc12)c1cnccn1`: in assay [1], the cell count was found to be 419. For the same compound, the inhibition in assay [1] is 11.7% (inactive); in assay [3], -180% (inactive); in assay [7], -180% (inactive); in assay [8], 99.3% (active). Moreover, in assay [2], the inhibition of aggregation is 5.1% (inactive). In addition, the figures for the nuclei count in assay [2] and in assay [3] were 96.9% and 117%, respectively. Besides, the fluorescence slope in assay [4] is -0.52 (inactive). Further, the NADPH fluorescence slope in assay [5] is -3.3e-05 (inactive). The slope in assay [6] is 0.00645 (inactive).

With `CCCn1c(C)nc2c(c1=O)c1nc3ccccc3nc1n2CCc1ccccc1`, the cell count in assay [1] came out at 470. Further, the inhibition in assay [1] is -3.1% (inactive); in assay [3] it was -102% (inactive); in assay [7], 3.36% (inactive); in assay [8], 0.543% (inactive). Moreover, the inhibition of aggregation in assay [2] is 6.9% (inactive). Besides, the nuclei count in assay [2] is 100%; in assay [3], 222%. Besides, in assay [4], the fluorescence slope was -0.303 (inactive). For the same compound, in assay [5], the NADPH fluorescence slope is 2.6e-05 (inactive). In assay [6], the slope is 0.00428 (inactive).

Consider `CCc1cccc(NC(=O)CCc2nc(-c3cccs3)no2)c1`, for which, in assay [1], the cell count amounted to 681. Besides, the inhibition in assay [1] was 11.3% (inactive); in assay [3] it was 7.6% (inactive); in assay [7], -5.35% (inactive); in assay [8] it was 18.5% (inactive). Besides, the inhibition of aggregation in assay [2] was -7.6% (inactive). Moreover, the nuclei count in assay [2] is 106%; in assay [3] it was 114%. In assay [4], the fluorescence slope is -0.531 (inactive). In addition, the NADPH fluorescence slope in assay [5] was -2.7e-05 (inactive). Moreover, the slope in assay [6] is 0.00567 (inactive).

In the case of `CN(C)C(=O)c1ccc(COc2ccccc2Br)o1`, the cell count in assay [1] came out at 730. The inhibition in assay [1] was -11% (inactive); in assay [3], -26.4% (inactive); in assay [7], -40.1% (inactive); in assay [8], -62.5% (inactive). The inhibition of aggregation in assay [2] is 27.2% (inactive). Also, the figures for the nuclei count in assay [2] and in assay [3] were 71.4% and 104%, respectively. Further, the fluorescence slope in assay [4] was -0.606 (inactive). Besides, in assay [5], the NADPH fluorescence slope was -2.2e-05 (inactive). For the same compound, the slope in assay [6] is 0.0062 (inactive).

Take `c1coc(CN(Cc2cccs2)Cc2nnnn2C2CCCCC2)c1`: in assay [1], the cell count is 394. For the same compound, the inhibition in assay [1] is -10.4% (inactive); in assay [3], -12.8% (inactive); in assay [7] it was 19.6% (inactive); in assay [8] it was 24.5% (inactive). The inhibition of aggregation in assay [2] is 26.1% (inactive). Also, the nuclei count worked out at 119% in assay [2] and 97.7% in assay [3]. Besides, the fluorescence slope in assay [4] is -0.571 (inactive). In assay [5], the NADPH fluorescence slope was 1.3e-05 (inactive). The slope in assay [6] was 0.00524 (inactive).

For the compound `CCOC(=O)CSc1nnc(CCc2nc3ccccc3[nH]2)n1C`, the cell count in assay [1] stood at 349. In addition, the inhibition is -1% (inactive) in assay [1], 12.7% (inactive) in assay [3], -7.44% (inactive) in assay [7] and 100% (active) in assay [8]. Further, in assay [2], the inhibition of aggregation was 23.8% (inactive). The nuclei count in assay [2] was found to be 73%; in assay [3], 93.2%. Besides, in assay [4], the fluorescence slope was -0.441 (inactive). Moreover, in assay [5], the NADPH fluorescence slope was -2.8e-05 (inactive). For the same compound, the slope in assay [6] is 0.00684 (inactive).

By inhibition is commonly meant the relative decrease from the control value, in per cent.

Values taken from PubChem BioAssay.
